PubChem BioAssay (Tox21)
Records with an inconclusive call do not appear. Calls of active or inactive are those of the source. Unless noted, calls come from the whole dose curve; as a rule, active = well fitted curve in the direction sought with a large enough effect in the repeat runs; inconclusive = weak or mixed curves; inactive = no such curve, though single readings can be large; an effect the other way counts as inactive or inconclusive.

Key:
[1] = qHTS assay to identify small molecule agonists of H2AX (AID 1224845; active = well fitted activation curve with a large enough effect in the signal ratio in the repeat runs, not every such curve was filed as active; the % refers to the signal ratio; note: potency is the fitted concentration of half-maximal effect)
Procedure, shortened: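 Wild-type CHO-K1 cells, plated overnight, exposed 3hr at 37C to 15 concentrations (0.76% DMSO final). Lysed, then HTRF anti-pH2AX (S139) cryptate and anti-H2AX-d2 antibodies, 24 hr room temperature; 665/620 nm emission read.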

[2] = qHTS assay to identify small molecule agonists of H2AX - cell viability counter screen (AID 1224847; calls by dose curve; note: top concentration of the series differs between compounds; nearly all actives have a fitted effect of over 30% in size)
Procedure, shortened: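 Wild-type CHO-K1 cells (10% FBS medium) were plated overnight at 37C, exposed to compounds at 15 concentrations for 3 hr at 37C (0.76% DMSO final), and viability was read as CellTiter-Glo luminescence after 30 min at room temperature.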

[3] = qHTS RealTime-Glo MT Cell Viability Assay in HepG2 cells - 24 hour (AID 1224867); note: nearly all actives have a fitted effect of over 50% in size
Procedure, shortened: (§1)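 qHTS, HepG2, 600 cells/well, RealTime-Glo (NanoLuc + prosubstrate) added with cells; 5 h preincubation; DMSO compound addition; 37 C; luminescence at 0/8/16/24/32/40 h.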

[4] = qHTS RealTime-Glo MT Cell Viability Assay in HEK293 cells - 32 hour (AID 1224868); note: nearly all actives have a fitted effect of over 50% in size; note: potency is the fitted concentration of half-maximal effect
Procedure, shortened: (§2)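 Assay medium contained NanoLuc luciferase plus cell-permeant prosubstrate, added with HEK293 cells at 600 cells/well. After 5 h at 37 C/5% CO2 compounds were added; plates stayed at 37 C for 40 h with serial luminescence reads.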

[5] = A CellTox Green Cytotoxicity Assay to monitor cytotoxicity in HEK293 cells - 0 hour (AID 1224869); note: nearly all actives have a fitted effect of over 50% in size
Procedure, shortened: (§3)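 Seeding of HEK293 cells together with cytotoxicity dye preceded a 5 h incubation at 37 C/5% CO2. Test compounds in DMSO were then added and fluorescence monitored across 40 h.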

[6] = qHTS RealTime-Glo MT Cell Viability Assay in HepG2 cells - 40 hour (AID 1224870); note: nearly all actives have a fitted effect of over 50% in size
Procedure, shortened: (§4)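 HepG2 cells (600/well) mixed with RealTime-Glo MT reagent, settled 5 h at 37 C/5% CO2 before compound addition. Nonlytic NanoLuc luminescence from viable-cell prosubstrate reduction read repeatedly during 40 h treatment at 37 C.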

[7] = A CellTox Green Cytotoxicity Assay to monitor cytotoxicity in HEK293 cells - 40 hour (AID 1224871); note: nearly all actives have a fitted effect of over 45% in size
Procedure, shortened: as §3

[8] = qHTS RealTime-Glo MT Cell Viability Assay in HEK293 cells - 16 hour (AID 1224872); note: nearly all actives have a fitted effect of over 50% in size; note: potency is the fitted concentration of half-maximal effect
Procedure, shortened: as §2

[9] = qHTS RealTime-Glo MT Cell Viability Assay in HepG2 cells - 8 hour (AID 1224873); note: nearly all actives have a fitted effect of over 55% in size
Procedure, shortened: as §4

[10] = qHTS RealTime-Glo MT Cell Viability Assay in HEK293 cells - 40 hour (AID 1224874); conditions: RealTime-Glo luminescence; max response: stronger effect = lower value; note: nearly all actives have a fitted effect of over 50% in size; note: potency is the fitted concentration of half-maximal effect
Procedure, shortened: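 Tox21 screen in HEK293 using RealTime-Glo MT chemistry, with cells and reagent co-dispensed. Luminescence proportional to viable cell number was captured at intervals during 40 h compound exposure at 37 C.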

[11] = A CellTox Green Cytotoxicity Assay to monitor cytotoxicity in HEK293 cells - 24 hour (AID 1224875); note: nearly all actives have a fitted effect of over 45% in size
Procedure, shortened: as §3

[12] = A CellTox Green Cytotoxicity Assay to monitor cytotoxicity in HepG2 cells - 16 hour (AID 1224876); note: nearly all actives have a fitted effect of over 45% in size
Procedure, shortened: (§5)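 Nonlytic assay: viable cells exclude the dye, so fluorescence scales with cell death. HepG2 at 600 cells/well, compounds added after 5 h, signal read across 40 h.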

[13] = qHTS RealTime-Glo MT Cell Viability Assay in HepG2 cells - 32 hour (AID 1224877); note: nearly all actives have a fitted effect of over 55% in size
Procedure, shortened: as §1

[14] = A CellTox Green Cytotoxicity Assay to monitor cytotoxicity in HepG2 cells - 24 hour (AID 1224878); note: nearly all actives have a fitted effect of over 45% in size
Procedure, shortened: as §5

[15] = qHTS assay to identify small molecule agonists of the hypoxia (HIF-1) signaling pathway - cell viability counter screen (AID 1224844; calls by dose curve; note: nearly all actives have a fitted effect of over 50% in size)
Procedure, shortened: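 Multiplexed with the HRE beta-lactamase assay, this viability read used CellTiter-Glo luminescence (30 min, RT) on HRE-bla ME-180 cells treated 17 hrs with compounds in 0.5% dialyzed FBS medium.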

[16] = A CellTox Green Cytotoxicity Assay to monitor cytotoxicity in HepG2 cells - 40 hour (AID 1224879); note: nearly all actives have a fitted effect of over 40% in size
Procedure, shortened: as §5

[17] = qHTS assay to identify small molecule agonists of the hypoxia (HIF-1) signaling pathway (AID 1224846; active = well fitted activation curve with a large enough effect in the signal ratio in the repeat runs, not every such curve was filed as active; the % refers to the signal ratio)
Procedure, shortened: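 Hypoxia-pathway activation was scored as increased beta-lactamase from an HRE-controlled reporter in ME-180 cells; plated at 2,000 cells per well with 0.5% dialyzed FBS, they were exposed 17 hrs to compounds and then given CCF4-AM.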

[18] = qHTS assay to identify small molecule antagonists of the estrogen related receptor (ERR) signaling pathway from Tox21 library (AID 1224848); note: nearly all actives have a fitted effect of over 50% in size
Procedure, shortened: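 Luminescent reporter read-out (ONE-Glo) from NTP's ERR cell line after 18 h treatment at 37 C with DMSO-dissolved Tox21 compounds; cells pre-plated 6 h beforehand at 2,000 per well.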

[19] = qHTS assay to identify small molecule agonists of the estrogen related receptor (ERR) signaling pathway from Tox21 library (AID 1224849; calls by dose curve; note: nearly all actives have a fitted effect of over 15% in size); conditions: ERR reporter cell line, ONE-Glo luciferase, 18 h; at 92.4 µM (top of the series) unless noted
Procedure, shortened: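 Six hours post-seeding at 37 C/5% CO2, ERR cells receive DMSO-solubilised compounds; after 18 h at 37 C, ONE-Glo reagent is applied and luminescence recorded.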
% is set by controls: 0 for no effect and ±100 for the full control effect.

C=CCCC
inactive: Potency [1] | Potency [2] | outcome [3] | Potency [4] | Potency [5] | Potency [6] | Potency [7] | Potency [8] | outcome [9] | max response [10] 18% | Potency [11] | Potency [12] | Potency [13] | Potency [14]

Nc1nc(Cl)nc2c1ncn2[C@H]1C[C@H](O)[C@@H](CO)O1
active: Potency [1] 14.1 µM
inactive: Potency [15] | outcome [3] | Potency [4] | Potency [5] | Potency [7] | Potency [8] | outcome [9] | max response [10] -25.7% | Potency [11] | Potency [12] | Potency [13] | Potency [14] | Potency [16]

COc1cc(C)c(Cc2cnc(N)nc2N)cc1OC
inactive: Potency [1] | outcome [17] | Potency [2] | Potency [18] | activity change, positive = activation [19] -2.44% [at 42.5 µM] | outcome [3] | Potency [4] | Potency [5] | Potency [6] | Potency [7] | Potency [8] | outcome [9] | max response [10] 5.82% | Potency [11] | Potency [12] | Potency [13] | Potency [14]

CC(C)(Cc1c[nH]c2ccccc12)NCC(O)COc1ccccc1C#N (stereo not given)
inactive: outcome [17] | Potency [2] | Potency [18] | activity change, positive = activation [19] -15.2% [at 42.5 µM] | outcome [3] | Potency [5] | Potency [7] | outcome [9] | Potency [12] | Potency [13]
active: Potency [4] 16.9 µM | Potency [8] 16.9 µM | Potency [10] 19 µM

O=c1[nH]nc(-c2ccc([N+](=O)[O-])o2)o1
inactive: Potency [15] | outcome [17] | Potency [2] | activity change, positive = activation [19] -20.3% | outcome [3] | Potency [4] | Potency [5] | Potency [6] | Potency [7] | outcome [9] | max response [10] -1.91% | Potency [12] | Potency [13] | Potency [14] | Potency [16]

CC(C)CCCCCOC(=O)CS
inactive: Potency [1] | outcome [17] | Potency [2] | outcome [3] | Potency [4] | Potency [5] | Potency [6] | Potency [7] | Potency [8] | outcome [9] | max response [10] 4.02% | Potency [11] | Potency [12] | Potency [13] | Potency [14] | Potency [16]

Nc1ccccc1Nc1ccccc1
inactive: Potency [15] | outcome [17] | outcome [3] | Potency [5] | Potency [6] | Potency [7] | Potency [8] | outcome [9] | Potency [11] | Potency [12] | Potency [13] | Potency [14] | Potency [16]

CCc1cnc(C(=O)O)c(C(=O)O)c1
inactive: Potency [1] | outcome [17] | Potency [2] | outcome [3] | Potency [4] | Potency [5] | Potency [6] | Potency [7] | Potency [8] | outcome [9] | max response [10] 5.23% | Potency [11] | Potency [12] | Potency [13] | Potency [14] | Potency [16]

CS(C)=O
inactive: Potency [15] | Potency [1] | Potency [2] | outcome [3] | Potency [5] | Potency [6] | Potency [7] | Potency [8] | outcome [9] | Potency [13] | Potency [14] | Potency [16]

SCCOCCOCCS
inactive: Potency [15] | outcome [17] | Potency [2] | outcome [3] | Potency [4] | Potency [5] | Potency [6] | Potency [7] | outcome [9] | max response [10] -3.19% | Potency [11] | Potency [12] | Potency [13] | Potency [14] | Potency [16]

CC(=O)CC/C=C(\C)CC/C=C(\C)CC/C=C(\C)CCC=C(C)C
inactive: Potency [15] | outcome [17] | Potency [2] | outcome [3] | Potency [4] | Potency [5] | Potency [6] | Potency [7] | Potency [8] | outcome [9] | max response [10] 4.5% | Potency [12] | Potency [13] | Potency [14] | Potency [16]

CCOC(C)OCC
inactive: Potency [15] | outcome [17] | Potency [2] | outcome [3] | Potency [4] | Potency [5] | Potency [7] | Potency [8] | outcome [9] | max response [10] -0.223% | Potency [11] | Potency [12] | Potency [13] | Potency [14] | Potency [16]

O=C(O)c1cc(C(=O)O)c(C(=O)O)cc1C(=O)O
inactive: Potency [2] | Potency [18] | activity change, positive = activation [19] 4.66% | outcome [3] | Potency [4] | Potency [5] | Potency [7] | Potency [8] | outcome [9] | max response [10] 0.796% | Potency [11] | Potency [12] | Potency [13] | Potency [14]

O=C(O)c1cccnc1Nc1cccc(C(F)(F)F)c1
inactive: Potency [15] | Potency [1] | Potency [2] | activity change, positive = activation [19] -25.2% [at 42.5 µM] | outcome [3] | Potency [4] | Potency [5] | Potency [7] | Potency [8] | outcome [9] | max response [10] -4.24% | Potency [11] | Potency [12] | Potency [13] | Potency [14] | Potency [16]

N#Cc1ccc(CC(=O)c2cccc(C(F)(F)F)c2)cc1
inactive: outcome [17] | Potency [2] | activity change, positive = activation [19] -29.1% | outcome [3] | Potency [5] | Potency [7] | outcome [9] | Potency [11] | Potency [12] | Potency [13] | Potency [14] | Potency [16]

O=C1c2ccccc2C(=O)C1c1ccc2cc(S(=O)(=O)O)cc(S(=O)(=O)O)c2n1
inactive: Potency [2] | Potency [18] | outcome [3] | Potency [4] | Potency [5] | Potency [6] | Potency [7] | Potency [8] | outcome [9] | max response [10] -25.3% | Potency [11] | Potency [13] | Potency [14]
active: activity change, positive = activation [19] 54.8%

O=C1c2ccccc2C(=O)c2c1ccc(O)c2O
inactive: Potency [15] | outcome [17] | Potency [2] | outcome [3] | Potency [4] | Potency [5] | Potency [7] | Potency [8] | outcome [9] | max response [10] -2.45% | Potency [11] | Potency [12] | Potency [13] | Potency [14] | Potency [16]

Cc1c(-c2cccnc2)c2ccccc2n1CCCCC(=O)O
inactive: Potency [15] | outcome [17] | Potency [2] | Potency [18] | activity change, positive = activation [19] -5.77% | outcome [3] | Potency [5] | Potency [6] | Potency [7] | Potency [8] | outcome [9] | max response [10] 2.18% | Potency [11] | Potency [12] | Potency [13] | Potency [14] | Potency [16]

O=C(c1ccc(Cl)cc1)c1ccc(Cl)cc1
inactive: Potency [1] | outcome [17] | outcome [3] | Potency [4] | Potency [5] | Potency [7] | Potency [8] | outcome [9] | max response [10] -15% | Potency [11] | Potency [12] | Potency [13]

CC1=C(C)C(=O)C(C(CCCCCC(=O)O)c2ccccc2)=C(C)C1=O (stereo not given)
inactive: Potency [1] | outcome [17] | Potency [2] | outcome [3] | Potency [4] | Potency [5] | Potency [6] | Potency [7] | outcome [9] | max response [10] 3.36% | Potency [12] | Potency [13] | Potency [14] | Potency [16]

CNc1ccccc1
inactive: Potency [15] | outcome [17] | Potency [2] | Potency [18] | outcome [3] | Potency [4] | Potency [5] | Potency [6] | Potency [7] | outcome [9] | max response [10] 4.77% | Potency [11] | Potency [12] | Potency [13] | Potency [14] | Potency [16]
